In PubChem BioAssay (EPA / NIEHS):
Where “and” joins values, the source holds several entries; their conditions need not be identical. Equal entries are not always repeated. Records with an inconclusive call do not appear. A structure can be active in one record and inactive in another. Calls of active or inactive are those of the source. Rule for the calls: active = hit-call score of the fitted dose curve at least 0.9, where 1 is the maximum; inconclusive = response in the unintended direction; inactive = score below 0.9.

Assay: ATG_XTT_Cytotoxicity: Cytotoxicity Assessment in the Attagene TRANS-FACTORIAL HepG2 Assay (AID 2283584);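 for AC50: cells exposed to compound for 24 h before reading; active means loss of viability signal versus DMSO baseline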
Procedure: ATG_XTT_Cytotoxicity is a cell-based, single-readout assay that uses HepG2, a human liver cell line, with measurements taken at 24 hours after chemical dosing in a 24-well plate.ATG_XTT_Cytotoxicity is one of one assay component(s) measured or calculated from the ATG_XTT_Cytotoxicity assay. It is designed to make measurements of cell number, a form of viability reporter, as detected with […] signals by XTT cytotoxicity assay technology.Data from the assay component ATG_XTT_Cytotoxicity was analyzed into 1 assay endpoint. This assay endpoint, ATG_XTT_Cytotoxicity, was analyzed in the positive analysis fitting direction relative to DMSO as the negative control and baseline of activity. Using a type of viability reporter, loss-of-signal activity can be used to understand changes in the viability. Furthermore, this assay endpoint can be referred to as a primary readout, because the performed assay has only produced 1 assay endpoint. To generalize the intended target to other relatable targets, this assay endpoint is annotated to the cell cycle intended target family, where the subfamily is cytotoxicity.
Human liver HepG2 cells are transiently transfected with multiple reporter transcription units (MRTUs) in 6-well plates using FuGene 6 reagent (Roche; 3 ml FuGene/1 mg DNA). The MRTU constructs are regulated by a cis-regulating element (promoter). […] A major difference between the CIS and TRANS system is that in CIS activities of endogenous TFs are measured, whereas the TRANS assay evaluates changes in activities of exogenous, chimeric NR-Gal4 proteins. […] At the end of 24 hour incubation, total RNA was isolated using TriZol reagent (Invitrogen). The isolated RNA is then reverse-transcribed using oligo(dT) primer and Mo-MLV reverse transcriptase (Invitrogen) with DNAse I (Ambion) treatment for 30 min. The one-tenth of the produced cDNA was amplified by PCR using Taq DNA polymerase (Invitrogen) and two reporter sequence-specific primers. The PCR products were fluorescently labeled by primer extension with 6-arboxyfluorescein (6-FAM) 5'-labeled reporter sequence-specific primer (2 min at 95 C, 20 s at 68 C and 10 min at 72 C) and these products were digested with 5U of HpaI (New England Biolabs) for 2h at 37 C. The fragments were purified using Qiaquick PCR columns (Qiagen), analyzed on an ABI 3130xL genetic analyzer (Applied Biosystems) with peak positions identified by using a set of X-rhodamine (ROX)-labeled MapMarker1000 molecular weight standards (BioVentures). The raw capillary electrophoresis data was processed using Attagraph software (Attagene).

| SMILES | AC50 | outcome |
| --- | --- | --- |
| [O-]n1ccccc1=S.[O-]n1ccccc1=S.[Zn+2] | 2.87 µM (active) | – |
| Cc1ccc(C)o1 | – | inactive |
| CC(C)CC(C)CC(O)CC(C)C (stereo not given) | – | inactive |
| NC1CCCCC1N (stereo not given) | – | inactive |
| OCC#CCO | – | inactive |
| O=C(c1ccccc1)C(O)c1ccccc1 (stereo not given) | – | inactive |
| CC(=O)c1ccccn1 | – | inactive |
| CCCCCCC(CO)CCCC (stereo not given) | – | inactive |
| CS(C)=O | – | inactive |
| CC1(C)O[C@@H]2[C@@H](CO[C@@]3(COS(N)(=O)=O)OC(C)(C)O[C@@H]23)O1 | – | inactive |
| CCC(C)S (stereo not given) | – | inactive |
| O=C(CS)OCCOC(=O)CS | – | inactive |
| O=C(O)CNc1ccccc1 | – | inactive |
| CCCCC(CC)COC(=O)c1ccc(O)cc1 (stereo not given) | 100 µM (active) and 121 µM (active) | – |
| c1ccc(CCc2ccccc2)cc1 | – | inactive |
| O=C(O)c1cc(C(=O)O)cc([N+](=O)[O-])c1 | – | inactive |
| C=C(C)[C@H]1CC=C(C)C(=O)C1 | – | inactive |
| CCCCCCC(C)(C)S | – | inactive |
| Clc1ccc(C(c2ccccc2Cl)C(Cl)Cl)cc1 (stereo not given) | 148 µM (active) | inactive |
| Cc1cc(C)nc(NS(=O)(=O)c2ccc(N)cc2)n1 | – | inactive |

| SMILES | AC50 | outcome |
| --- | --- | --- |
| CCCOC(=O)c1c(Cl)c(Cl)c(Cl)c(Cl)c1C(=O)OCCC | – | inactive |
| OCC(O)c1ccccc1 (stereo not given) | – | inactive |
| CC(=O)NCCO | – | inactive |
| Nc1ccc2c(O)cc(S(=O)(=O)O)cc2c1 | – | inactive |
| CC1=C(Br)C(=O)C(Br)=C/C1=C(/c1ccccc1S(=O)(=O)O)c1cc(Br)c(O)c(Br)c1C | – | inactive |
| O=C(O)c1cccnc1C(=O)O | – | inactive |
| Cc1ccc(S(N)(=O)=O)cc1 | – | inactive |
| Cc1ccc(OC(=O)c2ccccc2O)cc1 | – | inactive |
| C[C@H](CCC(=O)NCC(=O)O)[C@H]1CC[C@H]2[C@@H]3[C@H](O)C[C@@H]4C[C@H](O)CC[C@]4(C)[C@H]3C[C@H](O)[C@]12C | – | inactive |
| ClC(c1ccccc1)(c1ccccc1)c1ccccc1 | – | inactive |
| CCCCCCCC(=O)OCCCCCC | – | inactive |
| CCCCCC(C=O)=Cc1ccccc1 | – | inactive |
| CCCCOCC | – | inactive |
| Oc1ccc2cc(SSc3ccc4cc(O)ccc4c3)ccc2c1 | – | inactive |
| O=c1c(O)c(-c2ccc(O)cc2)oc2cc(O)cc(O)c12 | – | inactive |
| COCCc1ccc(OCC(O)CNC(C)C)cc1 (stereo not given) | – | inactive |
| COc1cc(Cl)c(OC)cc1N | – | inactive |
| O=c1[nH]c(=O)c2cn[nH]c2[nH]1 | – | inactive |
| C=C(C)[C@@H]1CC=C(C)C(=O)C1 | – | inactive |
